From PubChem BioAssay
Shn3 inh set2 = inhibitors of Schnurri-3 3'UTR reporter in osteoblasts | AID 588674 | inhibition, % at 12.5 µM | Clone20 osteoblast Shn3 3'UTR firefly luciferase, 24 h | 0.52% of 360,000 active;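 active = mean inhibition of at least 75% with every replicate also reaching 75%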;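 note: 0% = median of neutral control wells and 100% = pilot-screen positive control compound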
CF NFkB block = cystic fibrosis NF-kB activation inhibition; KKLEB NF-kB-GFP reporter, PAF-induced, GFP fluorescence overnight; inhibition, % at 5 µM; 0.86% of 360,000 active; AID 588850;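 active = at least 50% inhibition at 5 µM, scaled per plate between neutral and stimulator controls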;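 note: PAF is a Pseudomonas aeruginosa culture filtrate used as stimulus; plate controls were PAF-stimulated DMSO wells for no effect and unstimulated DMSO wells for full effect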
LGR2 antag = blocks bursicon-induced cAMP signaling via Drosophila LGR2; HEK293 LGR2, CRE-luciferase, bursicon-stimulated, 4 h; inhibition, % at 9.99 µM; 0.35% of 380,000 active; AID 720647;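 active = drop in luminescence signal, shown as inhibition above about 50% in the replicate tests, limit read from the data, passing the limit was not always enough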;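 note: agonist challenge used bursicon conditioned medium at about half maximal strength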
EWS-Fli inh = blocks EWS/Fli oncoprotein-driven transcription; A673 NR0B1-luciferase reporter, viability-normalised; inhibition, % at 12.6 µM; 0.67% of 350,000 active; AID 651661;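 active = mean inhibition of at least 50% after viability correction, with every replicate also passing that limit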;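 note: firefly luciferase signal divided by Alamar Blue viability fluorescence both relative to DMSO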
KKLEB cytotox = counter-screen for CF NF-kB inhibitors: cytotoxicity; KKLEB CF airway cells viability, ATPlite luminescence, overnight; active compounds read low; cells stimulated with P. aeruginosa culture filtrate; 0.36% of 360,000 active; activity change (cytotoxicity), % at 5 µM;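 active = corrected activity change at or below -50% at 5 µM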
PAX8 inh HTS = PAX8 transcriptional activity inhibition | inhibition, % at 12.6 µM | 1.2% of 360,000 active | RMG-I TPO-luciferase reporter, SteadyGlo, 24 h;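 active = mean replicate inhibition at least 60% with every replicate also reaching 60%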;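 note: luciferase light reporting Pax8 driven TPO promoter activity; plate controls were median of neutral control wells for no effect and mitoxantrone controls for full effect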
* hit, by the source's call; ? = inconclusive; . = not tested or not shown. Shown are actives, neighbours in structure and some others; about 2% of the full set was active somewhere.

SMILES	Shn3 inh set2	CF NFkB block	LGR2 antag	EWS-Fli inh	KKLEB cytotox	PAX8 inh HTS
COC1=C(N)C(=O)c2nc(-c3nc(C(=O)O)c(C)c(-c4ccc(OC)c(OC)c4O)c3N)ccc2C1=O	114.2*	.	.	.	.	.
O=C(Cn1cc(C(F)(F)F)cc(Cl)c1=O)NCCc1ccccc1	96.2*	11.3	15.7	.	16.2	9.3
CCOC(=O)Cc1cc(-c2ccccc2)nc2ccc3ccccc3c12	-20.5	-4.7	.	.	2.4	23.0
COc1ccc(/C=C/C(=O)c2cc(Cl)cc(Cl)c2O)c(OC)c1	-17.0	15.2	-5.4	-9.6	-7.4	19.9
COc1ccc2c(C)cc(SCC(=O)NC3CCCCC3)nc2c1	30.7	17.6	.	-7.7	8.9	30.5
COc1ccc(CN(C)C[C@H]2OCCCC[C@H](C)Oc3ccc(NC(=O)Nc4ccc(C(F)(F)F)cc4)cc3C(=O)N([C@H](C)CO)C[C@H]2C)cc1	.	.	.	?	.	102.0*
N#CC1=C(N)Oc2c(ccc3cccnc23)C1c1ccccc1 (stereo unspecified)	68.8	11.3	8.5	58.8*	-6.0	25.5
CO[C@@H](CN(C)S(=O)(=O)c1cccc(Cl)c1)[C@H](C)CN([C@@H](C)CO)S(=O)(=O)c1cccc(Cl)c1	.	.	11.3	25.2	.	.
COc1ccc(CNC(=O)C[C@H]2CC[C@H]3[C@H](COc4ccc(NC(C)=O)cc4C(=O)N3C)O2)cc1	.	.	20.1	4.0	.	-2.0
CCS(=O)(=O)N1CCCCN2[C@H](CO)[C@@H](c3ccc(C#CC(C)(C)O)cc3)[C@@H]2C1	.	.	-5.5	-10.0	.	-8.5
Nc1c(C(=O)Nc2cccc(C(=O)O)c2)sc2nc3c(cc12)CCCC3	32.2	13.2	76.0*	85.3*	-16.9	84.8*
Nc1nnnn1/N=C/C(Br)=C/c1ccccc1	97.3*	91.2*	.	.	-94.4*	93.0*
O=C(c1ccccn1)N1CC(=O)N2[C@H](CO)[C@@H](c3ccc(-c4cccc(F)c4)cc3)[C@H]2C1	.	.	7.6	9.7	.	.
CCC(=O)NC(c1ccco1)c1cc(Br)c2cccnc2c1O (stereo unspecified)	37.6	-8.4	4.0	12.9	18.7	35.3
CO[C@H]1CN(C)C(=O)c2ccc(NC(C)=O)cc2OC[C@@H](C)N(CCC(F)(F)F)C[C@H]1C	.	.	-4.1	-1.6	.	.
COc1ccccc1NC(=O)c1ccc(C(=O)Nc2ccccc2OC)nc1	17.8	-0.3	3.2	13.5	-3.2	12.2
C[C@H]1CCCCO[C@H](CN(C)S(=O)(=O)c2ccc(Cl)cc2)[C@@H](C)CN([C@@H](C)CO)C(=O)c2cc(NS(=O)(=O)c3ccccc3)ccc2O1	.	.	-4.9	23.1	.	74.2*
COc1ccc(-c2c[n+]3c(n2-c2ccc(C)cc2)CCCCC3)cc1	.	1.7	.	24.1	0.6	99.4*
CO[C@H]1CN(C)C(=O)c2ccc(NS(=O)(=O)c3cccc(F)c3)cc2OC[C@@H](C)N(C(=O)Cc2cccnc2)C[C@@H]1C	.	.	0.3	4.9	.	-7.8
N#CC1=C(N)NC(=S)C(C(N)=O)C1c1ccc(Cl)cc1Cl (stereo unspecified)	26.9	27.2	69.2*	-8.3	0.4	16.6
CO[C@H]1CN(C)C(=O)c2ccc(NS(=O)(=O)c3ccccc3)cc2OC[C@H](C)N(C)C[C@@H]1C	.	.	1.9	.	.	17.7
Cc1noc(C)c1S(=O)(=O)Nc1ccc2c(c1)C(=O)N([C@H](C)CO)C[C@@H](C)[C@H](CN(C)Cc1ccc(C(F)(F)F)cc1)OCCCC[C@H](C)O2	.	.	17.9	.	.	71.9*
O=C(Nc1cccc(Cl)c1)N[C@@H]1CC[C@H](CCNC(=O)C2CCOCC2)O[C@H]1CO	.	.	15.1	-0.5	.	8.9
CO[C@H]1CN(C)C(=O)c2cc(NC(=O)Nc3ccccc3F)ccc2OC[C@@H](C)N(C(C)=O)C[C@H]1C	.	.	2.8	-9.4	.	7.7
COc1ccc(C(NC(=O)C(C)C)c2ccc3cccnc3c2O)cc1 (stereo unspecified)	94.8*	3.3	11.0	31.7	-9.3	?
SMILES	Shn3 inh set2	CF NFkB block	LGR2 antag	EWS-Fli inh	KKLEB cytotox	PAX8 inh HTS
CCOc1ccc(-c2nnc3n2N=C(c2ccc(OC)cc2)CS3)cc1	3.8	-0.6	.	.	-11.8	23.9
C[C@H]1CCCCO[C@@H](CN(C)Cc2ccc(C(F)(F)F)cc2)[C@@H](C)CN([C@@H](C)CO)C(=O)c2cc(NS(=O)(=O)c3ccc(Cl)cc3)ccc2O1	.	.	24.7	0.3	.	102.1*
CCN1/C(=C/c2ccc3cc(C)ccc3[n+]2C)Sc2ccc3sccc3c21	91.2*	-65.5	5.0	53.3*	-3.7	100.1*
Cc1noc(C)c1S(=O)(=O)Nc1ccc2c(c1)C(=O)N([C@H](C)CO)C[C@@H](C)[C@@H](CN(C)C(=O)CCCN(C)C)OCCCC[C@@H](C)O2	.	.	6.0	-6.3	.	-13.7
O=C(C#Cc1ccccc1)c1ccco1	95.2*	98.6*	50.0*	64.0*	-64.3*	123.7*
Cc1cccc(NC2=C/C(=N/S(=O)(=O)c3cccs3)c3ccccc3C2=O)c1	93.4*	93.2*	-2.6	.	-64.6*	-2.3
O=C(Nc1nc(-c2ccccn2)cs1)c1ccc([N+](=O)[O-])o1	87.7*	10.0	8.2	0.2	5.5	79.8*
O=C(CSc1nc2ccccc2s1)N1CCCCC1	-82.1	-5.1	-26.1	-79.4	18.4	.
Cc1ccc(S(=O)(=O)Nc2ccc3c(c2)C(=O)N([C@@H](C)CO)C[C@H](C)[C@H](CN(C)Cc2ccc(C(=O)O)cc2)OCCCC[C@@H](C)O3)cc1	.	.	-4.4	-6.4	.	3.4
CCCCCCN(C(=O)CCCCCN1C(=O)NC(c2ccc(-c3ccccc3)cc2)C(C(=O)OCc2ccccc2)=C1C)C(C(=O)NCCCC)c1ccccn1 (stereo unspecified)	.	.	10.5	7.4	.	79.6*
O=C1C(=O)c2ccc(-c3ccccc3)cc2-c2ccccc21	96.2*	102.5*	.	.	-100.3*	.
Cc1ccc(S(=O)(=O)Nc2ccc3c(c2)C(=O)N([C@H](C)CO)C[C@H](C)[C@@H](CN(C)S(C)(=O)=O)OCCCC[C@@H](C)O3)cc1	.	.	9.7	-12.2	.	-16.6
O=C1NC[C@H](c2ccccc2)OC(=O)[C@@H](Cc2ccc(F)cc2)C/C=C\C[C@H]1CC(=O)N(CCO)Cc1ccccc1	27.2	84.4*	60.9*	18.8	-53.1*	85.9*
COc1ccc(S(=O)(=O)Nc2ccc3c(c2)C(=O)N([C@@H](C)CO)C[C@@H](C)[C@@H](CN(C)C(=O)CCCN(C)C)OCCCC[C@@H](C)O3)cc1	.	.	-16.0	-6.7	.	-10.8
C[C@@H]1CN([C@H](C)CO)S(=O)(=O)c2ccc(-c3cncnc3)cc2O[C@@H]1CN(C)C(=O)c1cccc(F)c1	.	.	-9.7	1.1	.	-2.2
COc1cc(C2c3cc4c(cc3OC(NNC(N)=O)C2C)OCO4)cc(OC)c1OC (stereo unspecified)	-7.8	50.6*	-9.3	53.6*	-28.6	74.6*
CC1CCC2C(=O)N(c3ccc(Cc4ccncc4)cc3)C(=O)C2C1 (stereo unspecified)	86.7*	10.3	26.5	12.3	-1.3	16.9
C[C@H](CO)N1C[C@H](C)[C@H](CN(C)S(=O)(=O)c2ccc(Cl)cc2)OCCCC[C@H](C)Oc2ccc(NS(=O)(=O)c3ccccc3)cc2C1=O	.	.	4.6	7.1	.	72.3*
CC(=O)NC(c1ccc(Cl)cc1)c1ccc2cccnc2c1O (stereo unspecified)	87.3*	6.1	.	43.6	-32.5	94.9*
COc1ccc2nc(NN=C(C)c3ccccn3)cc(C)c2c1	86.3*	22.1	.	32.7	-19.9	32.0
